From the supplement of paper PMC10849652
Targets with a hit are over-represented here; the source holds about 8,800 in all. About 0.5% of all pairs of compound and target were hits. A number with no mark means an inactive call.

Assays:
Test in all cases: log2 fold change, soluble protein after heating vs DMSO (PISA); higher = thermal stabilisation; K562 lysate, 10 uM; active = over 0.2 and 3.5 SD of the protein, either way, in both replicates (recomputed)
[1] = compound: CN1CC[C@H](c2c(O)cc(O)c3c(=O)cc(-c4ccccc4Cl)oc23)[C@H](O)C1 [alvocidib]
How it was run: (§1)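 Thermal stability, expressed as log-two fold change relative to solvent controls, is given from duplicates. Crude K562 extract in PBS pH 7.4 with 1 mM MgCl2, at 1 mg/mL protein, was treated with 10 μM compound for 30 min and heated in aliquots for 3 min across 48°C-58°C. After pooling, adjustment to 0.5% NP-40 at 4°C and centrifugation at 21,000xg for 90 min, supernatant protein was measured by TMTpro 16plex LC-MS/MS with channel sums equalised.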

[2] = compound: CN1CCc2c(c3ccccc3n2Cc2ccc(C(=O)NO)cc2)C1 [Tubastatin A]
How it was run: as §1

[3] = compound: CNC(=O)C1=CC=CC=C1NC2=NC(=NC=C2Cl)NC3=C(C=C(C=C3)N4CCOCC4)OC
How it was run: as §1

[4] = compound: CNC(=O)c1ccc(Nc2ncc(C(F)(F)F)c(NCc3nccnc3N(C)S(C)(=O)=O)n2)cc1 [defactinib]
How it was run: as §1

[5] = compound: CNc1nc(-c2ccc3c(N)n[nH]c3c2)cc(N2C[C@@H](C(=O)NC3CCCCC3)CC[C@H]2C)n1
How it was run: as §1

[6] = compound: COC(=O)N[C@@H](C)CNc1nccc(-c2cn(C(C)C)nc2-c2cc(Cl)cc(NS(C)(=O)=O)c2F)n1 [encorafenib]
How it was run: as §1

[7] = compound: COC(=O)[C@H](CCSC)NC(=O)C1=C(C=C(C=C1)NC[C@H](CS)N)C2=CC=CC=C2
How it was run: as §1

[8] = compound: COc1cc(Nc2ncc3c(n2)-c2ccc(Cl)cc2C(c2c(F)cccc2OC)=NC3)ccc1C(=O)O [alisertib]
How it was run: as §1

[9] = compound: COc1cc2nc(-c3cc(F)ccc3O)nc(N[C@@H]3CNC[C@H]3C(C)(C)O)c2cc1OC
How it was run: as §1

[10] = compound: COc1cc2ncnc(Nc3ccc(F)c(Cl)c3)c2cc1OCCCN1CCOCC1 [gefitinib]
How it was run: as §1

UniProt P43246, sequence (P43246 whole entry, looked up): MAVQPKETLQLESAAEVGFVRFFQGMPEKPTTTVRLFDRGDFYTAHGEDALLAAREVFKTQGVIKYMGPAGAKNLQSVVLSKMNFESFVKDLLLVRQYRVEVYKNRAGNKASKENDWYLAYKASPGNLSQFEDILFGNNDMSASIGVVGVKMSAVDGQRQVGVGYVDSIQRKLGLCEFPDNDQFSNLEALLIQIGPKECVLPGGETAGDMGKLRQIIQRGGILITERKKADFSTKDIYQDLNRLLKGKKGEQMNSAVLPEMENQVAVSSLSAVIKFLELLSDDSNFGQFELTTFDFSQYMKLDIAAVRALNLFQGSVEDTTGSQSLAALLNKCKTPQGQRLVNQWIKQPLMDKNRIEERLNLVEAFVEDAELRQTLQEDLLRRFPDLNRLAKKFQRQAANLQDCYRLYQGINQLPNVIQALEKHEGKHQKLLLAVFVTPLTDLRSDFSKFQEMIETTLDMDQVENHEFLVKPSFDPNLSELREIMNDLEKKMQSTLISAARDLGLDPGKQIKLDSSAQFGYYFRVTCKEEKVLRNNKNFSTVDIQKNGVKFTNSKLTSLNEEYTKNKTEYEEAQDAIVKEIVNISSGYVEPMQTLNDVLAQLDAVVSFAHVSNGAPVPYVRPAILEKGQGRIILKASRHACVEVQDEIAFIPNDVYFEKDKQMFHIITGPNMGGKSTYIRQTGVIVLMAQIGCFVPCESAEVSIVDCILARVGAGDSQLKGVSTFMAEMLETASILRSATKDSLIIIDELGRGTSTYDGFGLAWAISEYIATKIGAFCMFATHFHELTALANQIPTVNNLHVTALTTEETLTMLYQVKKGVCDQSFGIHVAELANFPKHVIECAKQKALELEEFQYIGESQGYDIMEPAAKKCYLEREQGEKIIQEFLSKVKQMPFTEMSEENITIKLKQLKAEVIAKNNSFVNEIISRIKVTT
UniProt Q9UHQ1, sequence (Q9UHQ1 whole entry, looked up): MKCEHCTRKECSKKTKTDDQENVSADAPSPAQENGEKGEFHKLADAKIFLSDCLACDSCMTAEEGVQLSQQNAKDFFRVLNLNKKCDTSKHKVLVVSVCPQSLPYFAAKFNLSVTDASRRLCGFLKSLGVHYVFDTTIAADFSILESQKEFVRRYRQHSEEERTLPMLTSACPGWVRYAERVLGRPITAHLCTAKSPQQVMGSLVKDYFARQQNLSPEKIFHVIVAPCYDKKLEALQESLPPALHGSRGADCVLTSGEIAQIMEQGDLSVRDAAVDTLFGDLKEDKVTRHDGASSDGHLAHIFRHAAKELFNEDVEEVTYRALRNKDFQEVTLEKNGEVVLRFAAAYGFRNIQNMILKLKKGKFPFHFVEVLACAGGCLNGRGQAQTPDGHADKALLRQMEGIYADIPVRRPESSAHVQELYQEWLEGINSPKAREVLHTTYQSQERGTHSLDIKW
UniProt Q9Y5B6, sequence (Q9Y5B6 whole entry, looked up): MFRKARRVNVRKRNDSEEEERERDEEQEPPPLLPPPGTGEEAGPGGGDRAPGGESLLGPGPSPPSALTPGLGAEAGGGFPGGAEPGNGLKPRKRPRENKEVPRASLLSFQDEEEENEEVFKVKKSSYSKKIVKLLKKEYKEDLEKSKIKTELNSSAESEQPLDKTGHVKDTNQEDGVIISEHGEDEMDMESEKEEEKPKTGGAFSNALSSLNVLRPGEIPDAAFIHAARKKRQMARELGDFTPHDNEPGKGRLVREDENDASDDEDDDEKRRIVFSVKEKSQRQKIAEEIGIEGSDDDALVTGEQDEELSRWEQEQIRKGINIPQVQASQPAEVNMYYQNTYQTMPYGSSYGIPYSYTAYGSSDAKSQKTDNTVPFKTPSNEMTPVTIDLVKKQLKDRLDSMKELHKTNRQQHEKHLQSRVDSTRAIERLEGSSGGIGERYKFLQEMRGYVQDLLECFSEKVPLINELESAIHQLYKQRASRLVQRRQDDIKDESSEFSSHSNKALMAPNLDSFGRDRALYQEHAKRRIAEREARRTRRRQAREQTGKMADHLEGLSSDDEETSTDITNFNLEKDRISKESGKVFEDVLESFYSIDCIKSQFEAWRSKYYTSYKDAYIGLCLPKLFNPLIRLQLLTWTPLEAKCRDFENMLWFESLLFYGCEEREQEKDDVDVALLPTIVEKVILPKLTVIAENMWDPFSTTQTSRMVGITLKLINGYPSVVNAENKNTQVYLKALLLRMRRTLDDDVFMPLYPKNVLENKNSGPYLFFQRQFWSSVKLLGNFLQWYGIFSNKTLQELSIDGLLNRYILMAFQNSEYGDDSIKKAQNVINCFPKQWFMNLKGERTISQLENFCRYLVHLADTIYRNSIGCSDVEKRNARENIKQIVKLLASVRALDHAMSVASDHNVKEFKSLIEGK
UniProt O60934, sequence (O60934 whole entry, looked up): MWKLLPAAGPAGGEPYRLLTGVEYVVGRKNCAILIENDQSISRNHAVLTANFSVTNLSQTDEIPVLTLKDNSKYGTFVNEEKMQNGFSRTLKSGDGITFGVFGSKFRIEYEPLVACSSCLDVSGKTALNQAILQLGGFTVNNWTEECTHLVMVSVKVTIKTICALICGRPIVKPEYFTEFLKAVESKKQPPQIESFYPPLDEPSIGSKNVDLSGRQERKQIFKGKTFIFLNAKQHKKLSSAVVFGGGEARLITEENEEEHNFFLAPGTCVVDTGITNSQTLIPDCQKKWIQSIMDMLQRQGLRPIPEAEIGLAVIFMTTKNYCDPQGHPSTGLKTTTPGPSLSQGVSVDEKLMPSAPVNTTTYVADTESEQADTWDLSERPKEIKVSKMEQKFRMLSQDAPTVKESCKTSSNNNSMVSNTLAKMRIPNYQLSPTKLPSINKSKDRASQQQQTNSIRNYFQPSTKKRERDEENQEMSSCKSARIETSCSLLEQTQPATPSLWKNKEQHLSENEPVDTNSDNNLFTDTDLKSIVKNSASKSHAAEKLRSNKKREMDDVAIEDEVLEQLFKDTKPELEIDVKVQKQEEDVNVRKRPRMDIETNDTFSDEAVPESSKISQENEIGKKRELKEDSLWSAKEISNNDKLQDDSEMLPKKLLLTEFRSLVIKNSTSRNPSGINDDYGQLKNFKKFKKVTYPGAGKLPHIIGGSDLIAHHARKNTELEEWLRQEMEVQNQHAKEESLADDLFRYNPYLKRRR
UniProt P03886, sequence (P03886 whole entry, looked up): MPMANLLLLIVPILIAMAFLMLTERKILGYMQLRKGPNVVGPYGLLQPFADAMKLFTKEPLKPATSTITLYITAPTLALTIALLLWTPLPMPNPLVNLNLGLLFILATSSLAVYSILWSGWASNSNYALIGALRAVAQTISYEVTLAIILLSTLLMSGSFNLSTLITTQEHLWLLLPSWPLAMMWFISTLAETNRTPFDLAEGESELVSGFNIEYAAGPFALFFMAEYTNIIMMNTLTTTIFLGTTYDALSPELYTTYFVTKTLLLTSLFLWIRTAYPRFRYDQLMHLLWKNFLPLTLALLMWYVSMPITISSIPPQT
UniProt O75607, sequence (O75607 whole entry, looked up): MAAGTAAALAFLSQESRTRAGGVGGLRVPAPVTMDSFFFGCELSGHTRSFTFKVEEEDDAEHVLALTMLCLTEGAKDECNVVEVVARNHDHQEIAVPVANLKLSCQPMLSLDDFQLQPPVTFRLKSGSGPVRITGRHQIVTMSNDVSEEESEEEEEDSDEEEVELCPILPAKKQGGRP
UniProt Q13330, sequence (Q13330 whole entry, looked up): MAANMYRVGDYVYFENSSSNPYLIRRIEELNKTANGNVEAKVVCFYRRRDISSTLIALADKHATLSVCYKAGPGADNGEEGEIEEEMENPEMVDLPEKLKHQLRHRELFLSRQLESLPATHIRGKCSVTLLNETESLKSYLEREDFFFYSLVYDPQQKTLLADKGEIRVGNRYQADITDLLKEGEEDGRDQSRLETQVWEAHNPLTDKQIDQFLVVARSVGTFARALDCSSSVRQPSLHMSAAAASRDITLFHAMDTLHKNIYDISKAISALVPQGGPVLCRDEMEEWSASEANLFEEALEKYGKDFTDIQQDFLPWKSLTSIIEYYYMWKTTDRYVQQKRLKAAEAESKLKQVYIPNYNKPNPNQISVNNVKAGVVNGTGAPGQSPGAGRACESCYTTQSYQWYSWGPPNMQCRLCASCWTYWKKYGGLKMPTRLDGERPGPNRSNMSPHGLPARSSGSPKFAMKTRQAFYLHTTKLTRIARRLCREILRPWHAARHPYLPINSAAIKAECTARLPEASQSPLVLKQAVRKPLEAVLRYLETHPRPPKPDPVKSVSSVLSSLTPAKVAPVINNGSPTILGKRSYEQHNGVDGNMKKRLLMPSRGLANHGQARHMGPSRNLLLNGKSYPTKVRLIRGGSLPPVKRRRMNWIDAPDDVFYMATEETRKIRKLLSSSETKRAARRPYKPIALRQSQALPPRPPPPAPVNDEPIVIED
UniProt P84157, sequence (P84157 whole entry, looked up): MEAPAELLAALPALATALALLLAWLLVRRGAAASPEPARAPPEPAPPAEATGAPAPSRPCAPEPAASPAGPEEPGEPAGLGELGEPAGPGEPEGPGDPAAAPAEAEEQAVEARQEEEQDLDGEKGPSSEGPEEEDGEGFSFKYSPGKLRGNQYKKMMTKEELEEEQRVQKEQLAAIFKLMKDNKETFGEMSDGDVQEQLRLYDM
UniProt Q9NZJ9, sequence (Q9NZJ9 whole entry, looked up): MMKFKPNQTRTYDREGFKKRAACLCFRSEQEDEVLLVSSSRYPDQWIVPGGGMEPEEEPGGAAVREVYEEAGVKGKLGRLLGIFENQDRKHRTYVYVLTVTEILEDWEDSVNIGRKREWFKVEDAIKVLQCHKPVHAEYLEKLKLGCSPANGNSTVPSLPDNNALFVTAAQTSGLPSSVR
UniProt Q96NT1, sequence (Q96NT1 whole entry, looked up): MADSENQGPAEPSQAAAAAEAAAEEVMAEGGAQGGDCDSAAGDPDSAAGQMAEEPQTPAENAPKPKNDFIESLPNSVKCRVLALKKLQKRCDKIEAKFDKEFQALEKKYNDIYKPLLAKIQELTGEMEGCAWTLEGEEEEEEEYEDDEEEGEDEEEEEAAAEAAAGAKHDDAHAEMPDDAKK

Target	log2 fold change [1]	log2 fold change [2]	log2 fold change [3]	log2 fold change [4]	log2 fold change [5]	log2 fold change [6]	log2 fold change [7]	log2 fold change [8]	log2 fold change [9]	log2 fold change [10]
PAXBP1 (UniProt Q9Y5B6)	-0.043	-0.069	0.015	0.005	-0.004	0.018	0.29 (active)	0.013	-0.003	-0.038
NUP210 (UniProt Q8TEM1)	0.014	0.107	-0.061	0.035	-0.011	0.086	0.145	0.009	0.002	0.003
NMRAL1 (UniProt Q9HBL8)	0	0.036	-0.044	-0.003	0.026	-0.003	0.406 (active)	0.021	0.001	-0.002
PARD3 (UniProt Q8TEW0)	-0.035	-0.087	-0.021	0.144	-0.031	0.007	0.061	-0.013	0.438 (active)	0.04
MRPS12 (UniProt O15235)	-0.015	0.026	-0.021	0.015	0.067	0.011	-0.168	-0.027	-0.053	-0.032
MRPL51 (UniProt Q4U2R6)	-0.039	-0.018	0.016	0.198	-0.002	0.088	-0.208	-0.005	-0.005	-0.044
NPM3 (UniProt O75607)	-0.04	0.015	-0.017	0.062	0.011	0.012	0.028	-0.002	0.023	-0.015
N4BP2 (UniProt Q86UW6)	0.063	-0.17	0.052	0.021	-0.004	0.06	0.003	0.016	0	-0.005
OSBPL6 isoform 5 (UniProt Q9BZF3)	-0.056	-0.05	-0.043	-0.063	-0.047	-0.005	0.015	-0.068	-0.004	0.164
NARF (UniProt Q9UHQ1)	0.001	0.011	0.031	-0.015	-0.014	0.047	0.003	-0.021	-0.019	-0.007
NOC2L (UniProt Q9Y3T9)	-0.009	-0.066	0.043	0.121	0.257 (active)	0.048	-0.02	0.01	0.06	-0.03
MTHFD1, A0A384N5Y3	0.036	-0.076	-0.01	0.03	0.002	-0.016	0.145	-0.007	-0.012	-0.025
MXRA7 (UniProt P84157)	-0.002	-0.056	-0.052	-0.239	0.131	0.051	-0.028	-0.19	-0.009	0.177
NBN (UniProt O60934)	0.008	-0.041	-0.006	-0.029	0.014	0.022	0.048	-0.009	0.018	-0.061
MT-ND1 (UniProt P03886)	-0.149	-0.037	0.043	0.081	0.014	0.046	-0.051	0.032	-0.073	0.087
NDC1 (UniProt Q9BTX1)	-0.131	-0.046	-0.001	-0.058	-0.044	0.03	-0.297 (active)	0.011	0.047	-0.031
NUDT4 isoform 2 (UniProt Q9NZJ9)	-0.001	-0.101	0.01	-0.07	0.073	0.025	-0.129	0.012	0.003	-0.023
MTA1 (UniProt Q13330)	0.007	-0.045	0.013	0.008	-0.01	-0.005	0.098	-0.026	0.023	-0.023
NCAPG2 (UniProt Q86XI2)	-0.014	-0.217	-0.008	0.023	0.04	0.002	-0.018	0.004	-0.01	0.038
MSH2 (UniProt P43246)	0.026	-0.105	-0.017	0.023	0.007	0.011	0.061	-0.011	-0.002	-0.007
NAA30 (UniProt Q147X3)	-0.03	0.051	-0.023	0.002	0.023	-0.032	0.008	0.039	-0.066	0.015
MRPS31 (UniProt Q92665)	-0.023	0.002	-0.029	0.024	0.018	0.006	-0.02	0.007	-0.017	-0.014
NEBL (UniProt O76041)	0.149	0.022	-0.048	0.024	0.043	-0.083	0.015	-0.134	-0.005	0
MTOR (UniProt P42345)	-0.054	-0.118	-0.038	0.01	-0.025	0.016	0.014	0.006	0	-0.039
NFATC2 (UniProt Q13469)	-0.12	-0.118	0.021	-0.028	0.06	0.004	0.1	-0.047	-0.007	-0.025
OSBP (UniProt P22059)	0	0.06	-0.193	-0.009	-0.155	0.017	0.001	0.026	0.042	-0.045
NAP1L5 (UniProt Q96NT1)	0.161	-0.039	0.008	-0.032	-0.082	0.01	-0.047	0.021	-0.039	0.02
NADK2 (UniProt Q4G0N4)	-0.025	0.106	-0.036	0	0.04	-0.052	0.3 (active)	-0.022	-0.004	-0.009
